In the supplement of paper PMC10849652:
About 7,900 targets were measured; listed, in parts, are those with a hit and a random draw of the rest. About 0.6% of all pairs of compound and target were hits. Unmarked numbers belong to inactive results.

The targets below were run with Cc1ncc(-c2ccnc(Nc3ccc(S(C)(=O)=O)cc3)n2)n1C(C)C (assay: log2 fold change, soluble protein after heating vs DMSO (PISA); higher = thermal stabilisation; K562 cells, 10 uM, 30 min; active = over 0.2 and 3.5 SD of the protein, either way, in both replicates (recomputed)).
Summary of the method: (§1)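 K562 cells at 2×10^6 cells/mL were treated with 10 μM compound for 30 min. Aliquots were heated for 3 min across 48°C-58°C, pooled, and extracted in PBS with 0.5% NP-40 at 4°C; soluble protein was the supernatant after 21,000xg for 90 min. Soluble protein was quantified by TMTpro 16plex LC-MS/MS with channel sums equalised, and reported as log2 fold change in thermal stability against DMSO controls, with values from duplicates.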

Sequence of UniProt P68400 (P68400 whole entry, looked up): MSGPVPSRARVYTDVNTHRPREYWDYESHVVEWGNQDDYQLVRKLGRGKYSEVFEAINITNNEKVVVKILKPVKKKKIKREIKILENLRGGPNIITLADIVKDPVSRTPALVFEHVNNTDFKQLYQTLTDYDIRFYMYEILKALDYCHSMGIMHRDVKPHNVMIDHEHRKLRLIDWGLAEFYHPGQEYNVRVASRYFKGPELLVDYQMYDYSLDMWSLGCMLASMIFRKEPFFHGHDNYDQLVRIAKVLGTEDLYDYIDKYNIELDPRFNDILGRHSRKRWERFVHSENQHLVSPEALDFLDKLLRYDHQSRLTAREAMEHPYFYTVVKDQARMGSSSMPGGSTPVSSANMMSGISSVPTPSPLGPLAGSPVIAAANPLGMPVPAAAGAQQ
Sequence of UniProt O14578 (O14578 whole entry, looked up): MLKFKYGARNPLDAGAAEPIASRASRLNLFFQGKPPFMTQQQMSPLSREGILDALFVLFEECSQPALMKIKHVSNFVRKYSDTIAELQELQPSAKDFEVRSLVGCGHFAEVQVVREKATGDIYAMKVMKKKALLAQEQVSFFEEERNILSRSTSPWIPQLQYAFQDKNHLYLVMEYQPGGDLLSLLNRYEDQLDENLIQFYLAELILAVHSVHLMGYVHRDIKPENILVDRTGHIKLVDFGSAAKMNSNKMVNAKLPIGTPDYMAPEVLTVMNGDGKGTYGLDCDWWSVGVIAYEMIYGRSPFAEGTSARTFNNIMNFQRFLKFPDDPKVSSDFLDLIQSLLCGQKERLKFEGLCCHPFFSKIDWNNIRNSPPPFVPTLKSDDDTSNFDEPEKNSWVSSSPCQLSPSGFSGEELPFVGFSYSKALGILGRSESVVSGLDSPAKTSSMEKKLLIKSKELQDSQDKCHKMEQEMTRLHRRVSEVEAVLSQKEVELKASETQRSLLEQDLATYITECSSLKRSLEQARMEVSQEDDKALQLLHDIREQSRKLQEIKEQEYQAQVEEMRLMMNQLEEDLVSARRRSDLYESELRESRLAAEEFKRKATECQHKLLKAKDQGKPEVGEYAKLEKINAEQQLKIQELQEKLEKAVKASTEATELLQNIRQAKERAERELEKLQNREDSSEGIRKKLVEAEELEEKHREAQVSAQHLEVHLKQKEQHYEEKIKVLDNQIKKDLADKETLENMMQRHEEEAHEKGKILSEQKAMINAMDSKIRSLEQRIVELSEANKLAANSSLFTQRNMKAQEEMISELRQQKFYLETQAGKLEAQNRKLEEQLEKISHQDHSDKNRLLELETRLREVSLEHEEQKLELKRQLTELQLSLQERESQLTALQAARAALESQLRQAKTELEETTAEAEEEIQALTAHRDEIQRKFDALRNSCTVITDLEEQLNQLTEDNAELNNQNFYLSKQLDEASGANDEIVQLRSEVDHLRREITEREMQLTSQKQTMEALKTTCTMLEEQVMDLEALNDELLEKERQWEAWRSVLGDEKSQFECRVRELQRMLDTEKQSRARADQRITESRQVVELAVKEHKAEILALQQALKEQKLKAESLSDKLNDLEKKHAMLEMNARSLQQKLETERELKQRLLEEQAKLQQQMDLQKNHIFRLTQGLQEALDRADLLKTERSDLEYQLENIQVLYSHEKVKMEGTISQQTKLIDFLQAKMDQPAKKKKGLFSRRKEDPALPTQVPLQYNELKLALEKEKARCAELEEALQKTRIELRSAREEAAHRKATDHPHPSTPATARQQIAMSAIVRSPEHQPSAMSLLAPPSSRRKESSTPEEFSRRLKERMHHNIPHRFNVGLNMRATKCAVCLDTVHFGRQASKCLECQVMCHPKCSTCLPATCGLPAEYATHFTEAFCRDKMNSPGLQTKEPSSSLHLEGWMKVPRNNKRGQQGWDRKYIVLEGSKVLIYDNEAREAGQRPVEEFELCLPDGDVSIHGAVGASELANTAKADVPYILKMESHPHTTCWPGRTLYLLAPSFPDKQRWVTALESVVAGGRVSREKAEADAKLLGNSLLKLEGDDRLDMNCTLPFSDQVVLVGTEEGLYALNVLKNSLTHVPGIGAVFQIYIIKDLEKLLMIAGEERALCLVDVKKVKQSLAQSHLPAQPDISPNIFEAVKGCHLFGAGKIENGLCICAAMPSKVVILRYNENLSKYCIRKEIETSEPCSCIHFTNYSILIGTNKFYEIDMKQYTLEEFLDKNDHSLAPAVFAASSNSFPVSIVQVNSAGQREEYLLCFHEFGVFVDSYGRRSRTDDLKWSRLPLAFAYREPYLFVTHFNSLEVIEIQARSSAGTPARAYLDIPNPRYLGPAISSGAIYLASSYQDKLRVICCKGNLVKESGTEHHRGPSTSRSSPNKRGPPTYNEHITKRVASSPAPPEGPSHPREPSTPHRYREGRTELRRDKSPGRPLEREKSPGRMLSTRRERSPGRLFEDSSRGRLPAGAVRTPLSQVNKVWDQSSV
Sequence of UniProt O75794 (O75794 whole entry, looked up): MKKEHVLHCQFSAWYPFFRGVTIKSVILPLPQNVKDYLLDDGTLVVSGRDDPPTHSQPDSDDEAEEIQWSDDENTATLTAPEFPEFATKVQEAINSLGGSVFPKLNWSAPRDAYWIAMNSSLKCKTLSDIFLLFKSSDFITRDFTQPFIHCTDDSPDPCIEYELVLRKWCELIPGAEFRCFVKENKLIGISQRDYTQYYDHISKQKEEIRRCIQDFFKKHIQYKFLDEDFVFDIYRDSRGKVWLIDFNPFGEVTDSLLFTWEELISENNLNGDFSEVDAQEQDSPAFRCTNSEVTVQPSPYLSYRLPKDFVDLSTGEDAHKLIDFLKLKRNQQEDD
Sequence of UniProt Q99807 (Q99807 whole entry, looked up): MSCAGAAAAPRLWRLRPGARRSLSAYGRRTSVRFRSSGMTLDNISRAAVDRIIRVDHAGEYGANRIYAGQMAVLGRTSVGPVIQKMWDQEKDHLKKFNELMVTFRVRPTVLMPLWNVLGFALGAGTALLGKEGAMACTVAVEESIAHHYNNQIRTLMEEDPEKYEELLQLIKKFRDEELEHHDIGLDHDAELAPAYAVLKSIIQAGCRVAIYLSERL
Sequence of UniProt P83916 (P83916 whole entry, looked up): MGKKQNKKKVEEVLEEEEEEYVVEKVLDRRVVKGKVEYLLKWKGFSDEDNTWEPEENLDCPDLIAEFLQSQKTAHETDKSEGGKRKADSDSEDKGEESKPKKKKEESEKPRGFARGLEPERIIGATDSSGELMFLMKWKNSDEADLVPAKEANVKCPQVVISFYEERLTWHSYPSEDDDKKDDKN
Sequence of UniProt Q99627 (Q99627 whole entry, looked up): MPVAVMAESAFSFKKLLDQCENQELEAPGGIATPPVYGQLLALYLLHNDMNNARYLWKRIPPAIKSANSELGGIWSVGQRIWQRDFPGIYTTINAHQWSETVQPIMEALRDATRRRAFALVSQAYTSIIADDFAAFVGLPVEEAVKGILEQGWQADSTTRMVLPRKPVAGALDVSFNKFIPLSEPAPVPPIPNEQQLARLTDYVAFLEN
Sequence of UniProt Q96G23 (Q96G23 whole entry, looked up): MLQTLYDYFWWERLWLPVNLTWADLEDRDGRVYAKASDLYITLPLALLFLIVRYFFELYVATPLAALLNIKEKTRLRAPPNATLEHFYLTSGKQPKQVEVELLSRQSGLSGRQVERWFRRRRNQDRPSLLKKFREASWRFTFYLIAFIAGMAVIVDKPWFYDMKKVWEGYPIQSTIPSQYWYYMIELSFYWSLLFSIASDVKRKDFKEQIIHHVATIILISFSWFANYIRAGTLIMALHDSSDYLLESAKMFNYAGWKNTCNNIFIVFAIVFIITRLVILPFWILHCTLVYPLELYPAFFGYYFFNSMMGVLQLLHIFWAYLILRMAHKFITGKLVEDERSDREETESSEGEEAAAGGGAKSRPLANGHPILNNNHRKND
Sequence of UniProt Q16630 (Q16630 whole entry, looked up): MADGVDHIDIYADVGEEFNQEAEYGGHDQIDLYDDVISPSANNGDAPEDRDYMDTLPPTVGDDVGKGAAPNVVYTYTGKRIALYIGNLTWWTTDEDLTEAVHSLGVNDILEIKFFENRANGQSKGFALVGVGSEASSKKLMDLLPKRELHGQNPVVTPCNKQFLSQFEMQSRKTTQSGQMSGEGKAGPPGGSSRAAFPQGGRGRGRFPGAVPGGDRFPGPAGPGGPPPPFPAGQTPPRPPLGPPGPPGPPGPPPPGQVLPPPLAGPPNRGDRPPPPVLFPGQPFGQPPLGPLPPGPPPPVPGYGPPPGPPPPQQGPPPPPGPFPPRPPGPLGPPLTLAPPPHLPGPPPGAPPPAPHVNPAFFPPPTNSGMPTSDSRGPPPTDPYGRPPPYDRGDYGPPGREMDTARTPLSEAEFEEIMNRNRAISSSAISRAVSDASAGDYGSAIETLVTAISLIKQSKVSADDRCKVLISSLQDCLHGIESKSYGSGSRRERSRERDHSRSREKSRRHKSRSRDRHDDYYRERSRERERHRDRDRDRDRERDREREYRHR
Sequence of UniProt Q00534 (Q00534 whole entry, looked up): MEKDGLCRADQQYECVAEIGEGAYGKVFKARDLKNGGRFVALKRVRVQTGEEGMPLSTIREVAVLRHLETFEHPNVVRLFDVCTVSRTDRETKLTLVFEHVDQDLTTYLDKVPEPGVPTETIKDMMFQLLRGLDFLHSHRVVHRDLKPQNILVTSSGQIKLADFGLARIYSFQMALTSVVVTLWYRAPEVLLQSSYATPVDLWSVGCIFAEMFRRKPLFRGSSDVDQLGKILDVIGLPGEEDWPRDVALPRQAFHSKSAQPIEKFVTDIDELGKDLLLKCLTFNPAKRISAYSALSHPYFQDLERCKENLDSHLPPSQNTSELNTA
Sequence of UniProt P21964 (P21964 whole entry, looked up): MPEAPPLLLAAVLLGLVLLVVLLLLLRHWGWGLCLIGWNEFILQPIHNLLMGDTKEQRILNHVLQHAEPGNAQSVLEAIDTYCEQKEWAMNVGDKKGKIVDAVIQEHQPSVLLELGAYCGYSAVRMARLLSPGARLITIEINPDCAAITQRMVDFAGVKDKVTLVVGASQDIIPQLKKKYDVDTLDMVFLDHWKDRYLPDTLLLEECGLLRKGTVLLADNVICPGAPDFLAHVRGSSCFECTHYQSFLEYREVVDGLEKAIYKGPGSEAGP

Row | Target | log2 fold change
1 | CNDP2 (UniProt Q96KP4) | -0.041
2 | CSNK1A1 (UniProt P48729) | 0.033
3 | CNTN4 (UniProt Q8IWV2) | -0.13
4 | CRLF3 (UniProt Q8IUI8) | 0.011
5 | CDC123 (UniProt O75794) | 0.018
6 | CPT1A (UniProt P50416) | -0.107
7 | CERS2 (UniProt Q96G23) | 0.028
8 | COQ7 (UniProt Q99807) | -0.033
9 | CELF2 isoform 3 (UniProt O95319) | 0.079
10 | COPS8 (UniProt Q99627) | 0.007
11 | CBX1 (UniProt P83916) | -0.003
12 | CDK5RAP3 isoform 4 (UniProt Q96JB5) | 0.054
13 | CD53 (UniProt P19397) | -0.003
14 | CCNK isoform 4 (UniProt O75909) | -0.025
15 | COPS4 (UniProt Q9BT78) | 0.007
16 | COASY isoform 2 (UniProt Q13057) | 0.005
17 | CDKN2AIP (UniProt Q9NXV6) | 0.015
18 | CDK6 (UniProt Q00534) | 0.081

Row | Target | log2 fold change
19 | CHCHD1 (UniProt Q96BP2) | -0.031
20 | CLUH (UniProt O75153) | -0.068
21 | CALCOCO2 isoform 4 (UniProt Q13137) | 0.1
22 | COMT (UniProt P21964) | 0.009
23 | COPS3 (UniProt Q9UNS2) | -0.012
24 | CHERP (UniProt Q8IWX8) | 0.011
25 | CPSF6 isoform 2 (UniProt Q16630) | 0.014
26 | CDK13 (UniProt Q14004) | -0.108
27 | COMMD2 (UniProt Q86X83) | 0.097
28 | CDC26 (UniProt Q8NHZ8) | 0.029
29 | CLCN3 isoform 2 (UniProt P51790) | 0.017
30 | CAMKK2 (UniProt Q96RR4) | -0.14
31 | CHKA (UniProt P35790) | 0.088
32 | CSTF3 (UniProt Q12996) | 0.158
33 | CD55 isoform 7 (UniProt P08174) | -0.026
34 | CSNK2A1 (UniProt P68400) | -0.055
35 | CIT isoform 4 (UniProt O14578) | -0.03

The targets below were run with Cn1cc(-c2ccc3c(c2)CCN3C(=O)Cc2cccc(C(F)(F)F)c2)c2c(N)ncnc21 in the same assay as above.
Summary of the method: as §1

Row | Target | log2 fold change
36 | CNDP2 (UniProt Q96KP4) | 0.066
37 | CSNK1A1 (UniProt P48729) | -0.118
38 | CNTN4 (UniProt Q8IWV2) | 0.131
39 | CRLF3 (UniProt Q8IUI8) | 0.025
40 | CDC123 (UniProt O75794) | 0.029
41 | CPT1A (UniProt P50416) | -0.024
42 | CERS2 (UniProt Q96G23) | -0.034
43 | COQ7 (UniProt Q99807) | 0.055
44 | CELF2 isoform 3 (UniProt O95319) | -0.022
45 | COPS8 (UniProt Q99627) | 0.107
46 | CBX1 (UniProt P83916) | -0.034
47 | CDK5RAP3 isoform 4 (UniProt Q96JB5) | 0.008
48 | CD53 (UniProt P19397) | 0.145
49 | CCNK isoform 4 (UniProt O75909) | -0.118
50 | COPS4 (UniProt Q9BT78) | 0.031
51 | COASY isoform 2 (UniProt Q13057) | 0.037
52 | CDKN2AIP (UniProt Q9NXV6) | -0.049
53 | CDK6 (UniProt Q00534) | -0.019

Row | Target | log2 fold change
54 | CHCHD1 (UniProt Q96BP2) | -0.153
55 | CLUH (UniProt O75153) | 0.067
56 | CALCOCO2 isoform 4 (UniProt Q13137) | -0.013
57 | COMT (UniProt P21964) | 0.073
58 | COPS3 (UniProt Q9UNS2) | 0.014
59 | CHERP (UniProt Q8IWX8) | 0.011
60 | CPSF6 isoform 2 (UniProt Q16630) | 0.039
61 | CDK13 (UniProt Q14004) | -0.028
62 | COMMD2 (UniProt Q86X83) | -0.099
63 | CDC26 (UniProt Q8NHZ8) | 0.179
64 | CLCN3 isoform 2 (UniProt P51790) | 0.017
65 | CAMKK2 (UniProt Q96RR4) | -0.083
66 | CHKA (UniProt P35790) | -0.02
67 | CSTF3 (UniProt Q12996) | -0.009
68 | CD55 isoform 7 (UniProt P08174) | -0.051
69 | CSNK2A1 (UniProt P68400) | -0.019
70 | CIT isoform 4 (UniProt O14578) | 0.006
